This is part of a sample that, as a whole, favours compounds with a hit. Of some 83,000 tested, about 20% had one in any assay.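 Plates (96-well) were seeded with cells, treated with compound at one concentration, and incubated for 48 hours before percent growth was determined.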 A number with no mark means an inactive call. Active and inactive are the calls of the source. How the source made its calls: active means growth percent below 10; inactive means the rest.
test system: HS 578T breast; assay: NCI-60 one-dose screen, 48 h (100 = growth as untreated, 0 = no growth, -100 = all killed); conditions: 10 µM

| Compound | growth |
| --- | --- |
| COc1ccc(-c2nc(-c3nc4ccc(Cl)cc4[nH]3)c3ccccn23)cc1 | -19.3% (active) |
| O=C(O)c1ccc(P(=O)(O)O)c([N+](=O)[O-])c1 | 104% |
| COc1ccc2c(c1)N(CCO)C1=C(C(=O)OC1)C2c1ccc(OC)c(OC)c1 (stereo not drawn) | 31% |
| CC(=O)O[C@]1(C)CC[C@H]2[C@H](CNCCc3ccc(Cl)cc3)C(=O)O[C@@H]2C2=C(C)C(=O)C[C@H]21 | 150% |
| COc1ccc(Cl)cc1-n1nnc(-c2nc3ccccc3[nH]2)c1N | 43.3% |
| O=C1/C(=C\c2ccc(F)cc2)CN(C(=O)c2ccccc2)C/C1=C\c1ccc(F)cc1 | 28.1% |
| CCC(=O)N1C/C(=C/c2ccc(Cl)cc2)C(=O)/C(=C/c2ccc(Cl)cc2)C1 | 22.2% |
| COc1cc(C2CC(c3ccc(Nc4ccnc5cc(Cl)ccc45)cc3)=NN2c2ccc(Cl)cc2)cc(OC)c1OC (stereo not drawn) | 61.6% |
| COc1cc(NC(=O)CCSc2nc3ccc(C)cc3c(=O)n2Cc2ccccc2)cc(OC)c1OC | 6.72% (active) |
| COc1cc(Nc2ncnc(Nc3ccc4c(n3)NC(=O)C(C)(C)O4)n2)cc(OC)c1OC | -20.4% (active) |
| C[C@@H]1C=C2C(=O)O[C@@H]3CC[C@H](C1)[C@]23O | 96.4% |
| N#CCCN1C/C(=C/c2ccc(Cl)cc2)C(=O)/C(=C/c2ccc(Cl)cc2)C1 | -9.16% (active) |
| Cc1[nH]nc2c1C(c1cnn(C)c1)C(C#N)=C(N)O2 (stereo not drawn) | 104% |
| O=C(Nc1nc2ccc(F)cc2s1)c1cc(-c2ccc(F)cc2)n2nc(-c3ccccc3)cc2n1 | 73.3% |
| COc1ccc(-c2nc(-c3nc4cc(Cl)c(Cl)cc4[nH]3)c3ccccn23)cc1 | 12.9% |
| Cc1ccc(CC#N)cc1C | 173% |
| O=C1/C(=C\c2ccc(Cl)cc2)CN(C(=S)Nc2ccccc2)C/C1=C\c1ccc(Cl)cc1 | -23.1% (active) |
| C#Cc1ccc(-n2c(/C=C/c3ccc4ccccc4n3)nc3ncccc3c2=O)cc1 | 11% |
| N#CCCN1C/C(=C/c2ccccc2)C(=O)/C(=C/c2ccccc2)C1 | -9.54% (active) |
| CCC(=O)N1C/C(=C/c2ccc(OC)cc2)C(=O)/C(=C/c2ccc(OC)cc2)C1 | 9.81% (active) |

| Compound | growth |
| --- | --- |
| Cc1ccc(C)c(C(O)(c2cc(C)ccc2C)C2(O)CCCCC2)c1 | 94.1% |
| O=C1/C(=C\c2ccc(F)cc2)CN(C(=O)c2ccc([N+](=O)[O-])cc2)C/C1=C\c1ccc(F)cc1 | -9.57% (active) |
| CC(=O)OCc1cc(-c2nc3ccccc3[nH]c2=O)nn1-c1ccc(Cl)cc1 | 100% |
| O=C1/C(=C\c2ccc(Cl)cc2)CN(C(=O)c2ccccc2)C/C1=C\c1ccc(Cl)cc1 | 5.5% (active) |
| CC(C)(C)c1cc(Br)cc(C(C)(C)C)c1O | 120% |
| C#Cc1ccc(-n2c(/C=C/c3ccc(C(F)(F)F)cc3)nc3ncccc3c2=O)cc1 | 72.4% |
| CC/C(=C(/c1ccc(OCCN(C)C)cc1)c1ccc(OC(=O)CCCCC(=O)c2c(C)[nH]c(/C=C3\N=C(c4ccc[nH]4)C=C3OC)c2C)cc1)c1ccccc1 | 33.8% |
| CSc1nn(-c2ccccc2)c2ncnc(Oc3ccccc3)c12 | 148% |
| COc1cc(/C=C\c2cc(OC)c(OC)c(OC)c2)cc(NS(=O)(=O)c2ccc(Cl)cc2)c1OC | 1.49% (active) |
| COc1ccc(/C=C2/CN(CCC#N)C/C(=C\c3ccc(OC)cc3)C2=O)cc1 | 33.1% |
| c1ccc(CP(Cc2ccccc2)c2ccccc2)cc1 | 117% |
| COc1ccc(-c2nc(-c3nc4cc(Cl)c(F)cc4[nH]3)c3ccccn23)cc1 | 133% |
| Cc1nc2ccccc2c(N)c1-c1cc(C)c2c(C)nc3ccccc3c2n1 | -32.3% (active) |
| CC1(C)CCC(=NNC(N)=S)CC1 | 103% |
| Nc1nc(Nc2ccccc2)n[nH]1 | 119% |
| CCOC(=O)N1C/C(=C/c2ccc(OC)cc2)C(=O)/C(=C/c2ccc(OC)cc2)C1 | -15.8% (active) |
| CC(=O)n1c(-c2ccc(Cl)c(Cl)c2)cn(-c2ccc(Cl)cc2)c1=O | -15.5% (active) |
| N=C(N)c1ccc(-c2ccc(-c3ccco3)o2)cc1 | 83.4% |
| COc1ccc(/C=C/C(C)=N/OCC(=O)O)cc1 | 113% |

test system: NCI/ADR-RES ovarian; assay: as above; conditions: 10 µM

| Compound | growth |
| --- | --- |
| COc1ccc(-c2nc(-c3nc4ccc(Cl)cc4[nH]3)c3ccccn23)cc1 | 33.6% |
| O=C(O)c1ccc(P(=O)(O)O)c([N+](=O)[O-])c1 | 108% |
| COc1ccc2c(c1)N(CCO)C1=C(C(=O)OC1)C2c1ccc(OC)c(OC)c1 (stereo not drawn) | 71.8% |
| CC(=O)O[C@]1(C)CC[C@H]2[C@H](CNCCc3ccc(Cl)cc3)C(=O)O[C@@H]2C2=C(C)C(=O)C[C@H]21 | 109% |
| COc1ccc(Cl)cc1-n1nnc(-c2nc3ccccc3[nH]2)c1N | 92.1% |
| O=C1/C(=C\c2ccc(F)cc2)CN(C(=O)c2ccccc2)C/C1=C\c1ccc(F)cc1 | 24.8% |
| CCC(=O)N1C/C(=C/c2ccc(Cl)cc2)C(=O)/C(=C/c2ccc(Cl)cc2)C1 | 14.9% |
| COc1cc(C2CC(c3ccc(Nc4ccnc5cc(Cl)ccc45)cc3)=NN2c2ccc(Cl)cc2)cc(OC)c1OC (stereo not drawn) | 29.6% |
| COc1cc(NC(=O)CCSc2nc3ccc(C)cc3c(=O)n2Cc2ccccc2)cc(OC)c1OC | 83.8% |
| COc1cc(Nc2ncnc(Nc3ccc4c(n3)NC(=O)C(C)(C)O4)n2)cc(OC)c1OC | 34.2% |
| C[C@@H]1C=C2C(=O)O[C@@H]3CC[C@H](C1)[C@]23O | 93.2% |
| N#CCCN1C/C(=C/c2ccc(Cl)cc2)C(=O)/C(=C/c2ccc(Cl)cc2)C1 | 11.1% |
| Cc1[nH]nc2c1C(c1cnn(C)c1)C(C#N)=C(N)O2 (stereo not drawn) | 108% |
| O=C(Nc1nc2ccc(F)cc2s1)c1cc(-c2ccc(F)cc2)n2nc(-c3ccccc3)cc2n1 | 53% |
| COc1ccc(-c2nc(-c3nc4cc(Cl)c(Cl)cc4[nH]3)c3ccccn23)cc1 | 51.4% |
| Cc1ccc(CC#N)cc1C | 106% |
| O=C1/C(=C\c2ccc(Cl)cc2)CN(C(=S)Nc2ccccc2)C/C1=C\c1ccc(Cl)cc1 | 1.25% (active) |
| C#Cc1ccc(-n2c(/C=C/c3ccc4ccccc4n3)nc3ncccc3c2=O)cc1 | -6.13% (active) |
| N#CCCN1C/C(=C/c2ccccc2)C(=O)/C(=C/c2ccccc2)C1 | 1.6% (active) |
| CCC(=O)N1C/C(=C/c2ccc(OC)cc2)C(=O)/C(=C/c2ccc(OC)cc2)C1 | 25% |

| Compound | growth |
| --- | --- |
| Cc1ccc(C)c(C(O)(c2cc(C)ccc2C)C2(O)CCCCC2)c1 | 94.8% |
| O=C1/C(=C\c2ccc(F)cc2)CN(C(=O)c2ccc([N+](=O)[O-])cc2)C/C1=C\c1ccc(F)cc1 | 24.3% |
| CC(=O)OCc1cc(-c2nc3ccccc3[nH]c2=O)nn1-c1ccc(Cl)cc1 | 90.9% |
| O=C1/C(=C\c2ccc(Cl)cc2)CN(C(=O)c2ccccc2)C/C1=C\c1ccc(Cl)cc1 | 28.3% |
| CC(C)(C)c1cc(Br)cc(C(C)(C)C)c1O | 107% |
| C#Cc1ccc(-n2c(/C=C/c3ccc(C(F)(F)F)cc3)nc3ncccc3c2=O)cc1 | 29.3% |
| CC/C(=C(/c1ccc(OCCN(C)C)cc1)c1ccc(OC(=O)CCCCC(=O)c2c(C)[nH]c(/C=C3\N=C(c4ccc[nH]4)C=C3OC)c2C)cc1)c1ccccc1 | 71.7% |
| CSc1nn(-c2ccccc2)c2ncnc(Oc3ccccc3)c12 | 96.6% |
| COc1cc(/C=C\c2cc(OC)c(OC)c(OC)c2)cc(NS(=O)(=O)c2ccc(Cl)cc2)c1OC | 12.8% |
| COc1ccc(/C=C2/CN(CCC#N)C/C(=C\c3ccc(OC)cc3)C2=O)cc1 | 7.02% (active) |
| c1ccc(CP(Cc2ccccc2)c2ccccc2)cc1 | 101% |
| COc1ccc(-c2nc(-c3nc4cc(Cl)c(F)cc4[nH]3)c3ccccn23)cc1 | 60.2% |
| Cc1nc2ccccc2c(N)c1-c1cc(C)c2c(C)nc3ccccc3c2n1 | 43.8% |
| CC1(C)CCC(=NNC(N)=S)CC1 | 105% |
| Nc1nc(Nc2ccccc2)n[nH]1 | 96.6% |
| CCOC(=O)N1C/C(=C/c2ccc(OC)cc2)C(=O)/C(=C/c2ccc(OC)cc2)C1 | 21.7% |
| CC(=O)n1c(-c2ccc(Cl)c(Cl)c2)cn(-c2ccc(Cl)cc2)c1=O | 11.8% |
| N=C(N)c1ccc(-c2ccc(-c3ccco3)o2)cc1 | 93.1% |
| COc1ccc(/C=C/C(C)=N/OCC(=O)O)cc1 | 106% |

Reference: PubChem BioAssay (NCI)
